In the supplement of paper PMC4894684:
± gives the standard deviation of the averaged measurements.

The compounds below were run on Toxoplasma gondii RH (in HFF) (assay: parasite growth relative to the screen mean (all compounds = 100%); higher = less inhibition of parasite growth). Settings: 5 µM; 72 h; oxygen 21 %.
Method in brief: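 Each value is parasite growth expressed against the screen mean, averaged over two screens, where the mean of all compounds = 100%. The screen used 5 µM final compound on confluent human foreskin fibroblasts infected with RH β-Gal–GFP Toxoplasma (MOI 1:5) within 2 h and grown 72 h at 21% O2. Parasite number was measured by a CPRG β-Gal assay against in-plate standard curves.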

**Q.** For `CC1(C)NC(=O)N(c2ccc([N+](=O)[O-])c(C(F)(F)F)c2)C1=O` [Nilutamide], which parasite growth is on record?
**A.** 150 ± 36%

**Q.** For `N[C@H](C(=O)O)[C@H](OCc1ccccc1)C(=O)O` (racemic), which parasite growth is on record?
**A.** 80.3 ± 61%

**Q.** With `Cc1c(C(=O)N(C)C2CCCCC2)sc2nc3ccc(N)cc3n12` as the compound, how does the parasite growth read?
**A.** 185 ± 31%

**Q.** For `CC[N+](CC)(CC)CCOc1ccc(/C=C/c2ccccc2)cc1`, which parasite growth is on record?
**A.** 99.2 ± 19%

**Q.** With `O=C(O)c1cccnc1C(=O)O` [Quinolinic acid] as the compound, how does the parasite growth read?
**A.** 125 ± 12%

**Q.** With `O=C(Nc1cccc2cccnc12)c1ccc(N2C(=O)[C@@H]3[C@H](C2=O)[C@@H]2C=C[C@H]3C2)cc1` [endo-IWR 1] as the compound, how does the parasite growth read?
**A.** 113 ± 21%

**Q.** `NC(=O)c1ccc(-c2nc(-c3ccccn3)c(-c3ccc4c(c3)OCO4)[nH]2)cc1` was tested. Which parasite growth did it give?
**A.** 36.2 ± 32%

**Q.** Which parasite growth does the source give for `OC[C@H]1O[C@@H](n2cnc3c(N[C@H]4CCC[C@@H]4O)ncnc32)[C@H](O)[C@@H]1O` here?
**A.** 140 ± 10%

**Q.** `NS(=O)(=O)C#Cc1ccccc1` [Pifithrin->m] was tested. Which parasite growth did it give?
**A.** 123 ± 13%

**Q.** How did the parasite growth turn out when `CC1=NN(c2ccccc2)C(=O)C1` was run?
**A.** 133 ± 8.7%
